The values below come from the supplement of paper PMC6555819.

Common to all, as to assay: PBM binding z-score (relative to random genomic background probes); higher = stronger binding; sequences stand for … in GC…GCGATTGACAGCGTAGAATGAAGG
In test [1] the test system is PPARg:RXRa DBDmut IVT, anti-RXR (DBD mutation: RXRa K156A/R161A, NR concentration 270 nM, RXRa partner concentration 90 nM). In outline: (§1)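 Binding buffer was PBS pH 7.4 with 2% milk, 0.02% Triton X-100, 1 mM DTT, 0.2 mg/mL BSA and 0.4 mg/ml salmon testes DNA. In it, ligand-free nuclear receptor dimers were incubated 1 h on custom Agilent 4×180K protein-binding microarrays carrying double-stranded probes. Antibodies against each partner (one per run) detected binding, and z-scores were calculated against random background probes after regression normalization of scanned fluorescence.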

Test [2] has as its system PPARg:RXRa IVT, anti-PPARg (NR concentration 270 nM, RXRa partner concentration 90 nM). The procedure, abridged:
as §1

Test [3] relates to PPARg DBDmut:RXRa IVT, anti-PPARg (DBD mutation: PPARg1 K132A/R137A, NR concentration 270 nM, RXRa partner concentration 90 nM). In outline: as §1
Test [4] concerns PPARg DBDmut IVT, anti-PPARg (DBD mutation: PPARg1 K132A/R137A, NR concentration 270 nM). In outline: as §1
For test [5], the system named is PPARg homodimer (NR concentration 180 nM). In outline:
as §1

Test [6] concerns PXR:RXRa (NR concentration 270 nM, RXRa partner concentration 90 nM). The procedure, abridged: as §1
Test [7] deals with PXR homodimer (NR concentration 270 nM). In outline:
as §1

The subject of test [8] is RARa:RXR (NR concentration 270 nM, RXRa partner concentration 90 nM). In outline:
as §1

In test [9] the test system is RARa homodimer (NR concentration 270 nM). The procedure, abridged: as §1
In test [10] the test system is RARb:RXRa (NR concentration 270 nM, RXRa partner concentration 90 nM). The procedure, abridged: as §1
Test [11] has as its system RARb homodimer (NR concentration 270 nM). In outline: as §1
Test [12] deals with RARg:RXRa (NR concentration 270 nM, RXRa partner concentration 90 nM). In outline: as §1
For test [13], the system named is RARg homodimer (NR concentration 270 nM). The procedure, abridged: as §1
The subject of test [14] is RXRa DBDmut IVT, anti-RXR (DBD mutation: RXRa K156A/R161A, NR concentration 90 nM). The procedure, abridged: as §1
The test system of test [15] is RXRa homodimer (NR concentration 180 nM). The procedure, abridged:
as §1

For test [16], the system named is THRa:RXRa (NR concentration 90 nM, RXRa partner concentration 90 nM). The procedure, abridged:
as §1

Test [17] concerns THRa homodimer (NR concentration 90 nM). In outline: as §1
For test [18], the system named is VDR homodimer (NR concentration 270 nM). The procedure, abridged:
as §1

As for AATACAGGCTCACTAGGCCAGAGTAGGTACGAAT, the PBM binding z-score was 0.83 in [1]; 1.96 in test [2]; 0.786 in test [3]; 0.55 in [4]; -0.108 in [5]; -0.759 in test [6]. Besides, the PBM binding z-score in [7] was -0.466; in [8], -0.759; in test [9], -0.709; in test [10], -0.981; in test [11] it was -0.345; in test [12], -0.402. In addition, the PBM binding z-score in test [13] was -0.0557; in [14], -0.214; in [15], -0.169; in [16], -0.688; in test [17], -0.397; in test [18], -0.126.

With CAGACTGGGGCAAGGTTACCATAACGCACAGCCA, the PBM binding z-score in test [1] came out at 4.18; in [2], 4.53; in [3], 1.14; in [4] it was 0.637; in [5], 0.947; in test [6], 0.474. The PBM binding z-score was -0.134 in [7]; 0.82 in test [8]; 0.141 in [9]; 1.8 in [10]; 1.35 in [11]; 1.16 in test [12]. Further, the PBM binding z-score was 1.52 in test [13]; -0.141 in [14]; 1.34 in test [15]; 1.41 in test [16]; 0.328 in [17]; 0.0721 in [18].

In the case of TGTCAAAGTTCAAAGGTATCGTAAGTATCCACAC, the PBM binding z-score in test [1] is -0.2; in test [2], 3.95; in test [3], 0.81; in [4], 1.08; in test [5], 2.53; in test [6], 5.14. The PBM binding z-score in [7] came out at 4.92; in test [8] it was 4.95; in test [9], 1.12; in test [10], 4.91; in test [11], 3.71; in [12] it was 5.75. The PBM binding z-score was 6.26 in test [13]; 4.47 in test [14]; 6.28 in test [15]; 2.56 in [16]; -0.19 in [17]; 4.53 in [18].

Turning to CCCCGGAGGACAACAGGAGGTCAGAGCTGCCAGA, the PBM binding z-score in test [1] is -0.654; in test [2] it was 0.373; in [3], -1.55; in test [4], -1.4; in [5], 2.15; in test [6], 2.19. For the same sequence, the PBM binding z-score in [7] turned out to be 0.777; in test [8], 2.7; in [9] it was 0.677; in [10], 2.86; in test [11], 3.5; in test [12], 3.66. Further, the PBM binding z-score is 3.24 in test [13]; -0.883 in [14]; 2.21 in test [15]; 2.94 in [16]; 1.39 in test [17]; 1.77 in [18].

As for GCAGACAGGTGAAACGCACGTAACTCAGGGTGGC, the PBM binding z-score in test [1] is 0.74; in test [2], 0.58; in test [3], 0.226; in [4] it was -0.35; in test [5], -0.768; in test [6] it was -0.397. Besides, the PBM binding z-score was -0.419 in [7]; -0.0418 in test [8]; -0.719 in test [9]; 0.539 in test [10]; -0.115 in [11]; 0.327 in test [12]. Besides, the PBM binding z-score in test [13] was 0.0511; in test [14], -0.335; in [15], 0.528; in [16], -0.124; in test [17] it was -0.367; in test [18], -0.768.

As to AGAACGAGGACAATGAGTTGATAGCACGGGTGGC, the PBM binding z-score in [1] was 1.03; in test [2] it was 0.378; in test [3] it was -0.192; in test [4] it was -0.367; in [5], 0.00958; in [6], 0.277. Also, the PBM binding z-score in test [7] was 1.99; in test [8] it was -0.176; in test [9] it was 0.102; in [10] it was 0.775; in [11], 0.202; in test [12], 0.444. In addition, the PBM binding z-score was 1.06 in [13]; 1.31 in test [14]; 0.454 in test [15]; 2.19 in [16]; 1.15 in [17]; 2.33 in test [18].

As for AGAATGAGGTTCCCAAAGATCAGGGAAACGCTTG, the PBM binding z-score in [1] is 0.186; in test [2] it was 0.311; in test [3], 1.11; in test [4] it was 0.173; in [5], 0.224; in [6], -0.152. Besides, the PBM binding z-score in test [7] is -0.346; in test [8], 0.182; in [9], -0.181; in [10] it was -0.0949; in test [11], -0.864; in test [12], 0.141. Also, the PBM binding z-score in test [13] was 0.123; in test [14], -0.649; in test [15], 0.474; in test [16], 0.218; in test [17], -0.623; in [18], -0.39.
